The list is not random: actives were taken first. Their share in the collection is about 12%.
Lmaj promast: reduces viability of Leishmania major promastigotes; resazurin fluorescence viability; inhibition, % at 10 µM; 9% of 200,000 active; in the data active = inhibition above about 50%;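 note: promastigotes grown with compound for 44 hours at 28 °C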
CHOP inh: CHOP inhibition in unfolded protein response | CHO-K1 CHOP-promoter luciferase, tunicamycin-induced, 15-18 h | AID 2732 | 3.8% of 220,000 active | inhibition, % at 10 µM;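 active = compounds that reduced the stress-induced luciferase reporter signal by more than about 70% of percent inhibition, limit read from the data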;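 note: 0% = tunicamycin plus vehicle and 100% = wells without tunicamycin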
Arbovirus inh: blocks arbovirus infection; arbovirus infection cell-based antiviral screen; 0.37% of 200,000 active; AID 1251; inhibition, % at 10 µM; in the data active = inhibition above about 30%
WT yeast gro inh: growth inhibition of WT yeast, mitochondrial fusion screen; mitochondrial fusion phenotypic screen, WT strain; inhibition, % at 10 µM; 2.1% of 190,000 active; AID 1362; in the data active = inhibition above about 58%; tested in S. cerevisiae
An asterisk follows results filed as active; · = no result given.

SMILES	Lmaj promast	CHOP inh	Arbovirus inh	WT yeast gro inh
Clc1ccc(CN2C3=NCCCN3c3ccccc32)cc1Cl	51*	-5	-23	6
CC1(C)CC(=O)C(Sc2ccccc2[N+](=O)[O-])=C(O)C1	-1	11	-3	-4
Cc1ccc(N(CC(=O)N/N=C/c2cccc(Br)c2)S(C)(=O)=O)cc1	32	34	-11	-9
CCOC(=O)N1CCN(S(=O)(=O)c2ccc(C)cc2)C1c1ccccc1 (stereo not drawn)	2	10	-4	-5
O=C(NC1CCCCC1)c1ccc(S(=O)(=O)c2ccccc2Cl)c([N+](=O)[O-])c1	3	68	-9	-10
COc1cccc(NC(=O)Cn2c(CCC(=O)O)ccc2-c2ccc(C)cc2)c1	4	2	-2	7
COc1ccc(F)cc1C(=O)C1CCCN(Cc2cn(C)c3ccccc23)C1 (stereo not drawn)	90*	25	-30	43
CCOC(=O)N1CCN(S(=O)(=O)c2ccc(C(=O)Nc3nnc(CC)o3)cc2)CC1	59*	7	1	-7
N=c1c(C(=O)NCc2ccc(F)cc2)cc2c(=O)n3ccccc3nc2n1CCCN1CCOCC1	60*	35	-4	-10
Cc1cc(C)cc(N(CC(=O)NCc2ccco2)C(=O)CCC(=O)Nc2nccs2)c1	78*	6	-6	-1
CCN(CC)S(=O)(=O)c1ccc(C)c(NC(=O)CN2CCN(Cc3ccccc3)CC2)c1	·	-17	·	·
Cn1c(/C=N/NC(=O)c2ccccc2Br)nc2ccccc21	5	84*	-12	0
O=C(Nc1nnc(COc2ccc(Br)cc2)s1)c1ccco1	·	-1	·	·
CSc1ccc(CN2CCN(C(=O)c3ccc([N+](=O)[O-])cc3)CC2)cc1	69*	2	5	-1
COCCn1c(C)cc(C2=NNC(=Nc3ccccc3F)SC2)c1C	-2	70*	-4	-8
Cc1ccc(-c2csc(NC(=O)C3=NN(C4CCS(=O)(=O)C4)C(=O)CC3)n2)cc1 (stereo not drawn)	·	1	·	·
COc1cccc(C2C(C#N)=C(N)OC3=C2C(=O)CC(c2ccco2)C3)c1OCc1ccc(F)cc1 (stereo not drawn)	76*	15	4	32
Cc1cccc(NC(=O)NNC(=O)c2sccc2-n2cccc2)c1	-7	-1	4	-9
O=C(CCn1c(=S)oc2ccccc21)NC1CCCCCCC1	·	-4	·	·
CC(=O)Nc1ccc(S(=O)(=O)N(C)c2ccc(OCC(=O)OCC(=O)NCc3ccco3)cc2)cc1	·	-4	·	·
Cc1ccc(-n2cccc2/C=C2/C(=N)N3C(=NC2=O)SN=C3S(C)(=O)=O)cc1	-9	-9	47*	-11
O=C(C[n+]1cc(-c2ccc(Cl)cc2)n2c1CCCCC2)c1ccccc1	·	-3	·	·
NNC(=O)c1ccc(N2CCCCCC2)c([N+](=O)[O-])c1	-3	20	-7	2
Cc1ccc(NC(=O)CSc2ncccc2C(=O)Oc2cccc([N+](=O)[O-])c2)cc1Cl	70*	-18	0	3
CCC(C)NCCOc1ccc(C)cc1[N+](=O)[O-] (stereo not drawn)	19	22	4	-4
SMILES	Lmaj promast	CHOP inh	Arbovirus inh	WT yeast gro inh
O=C(Nc1c(-c2ccccc2)nc2ccccn12)c1cccs1	1	-2	39*	3
COc1ccc(O)c(C(=O)c2cc(C(=O)NCCc3ccccc3)c(=O)n(CCc3ccccc3)c2)c1	77*	37	5	30
Cn1nnc2ccccc2c1=O	-3	6	13	-9
COc1ccc2cc(/C=N/O)c(Cl)nc2c1	-5	-5	16	6
CCC(C)(C)c1ccc(OCCCC[n+]2cccc(C)c2)c(C(C)(C)CC)c1	100*	6	-23	98*
Cc1cc(NC(=O)CCN2C(=O)/C(=C\c3ccccc3Cl)SC2=S)no1	21	81*	-6	8
COc1ccccc1C(c1nnnn1CCc1ccccc1)N1CCN(c2ccccc2)CC1 (stereo not drawn)	14	53	4	16
Cc1[nH]c2ccccc2c1/C=N/Nc1nc(N2CCCCC2)nc(N2CCCCC2)n1	77*	66	-16	56
CCOc1cc(CNC(C)(C)C)ccc1OCC(=O)Nc1cccc(C(F)(F)F)c1	84*	-21	-9	17
Cc1ccc(NC(=S)N/N=C/c2ccc([N+](=O)[O-])s2)cc1	89*	-43	-33	74
CCc1cccc(CC)c1NC(=S)NC(C)c1ccccc1 (stereo not drawn)	40	-48	-32	60*
CS(=O)(=O)c1ccc(Cl)c(NC(=O)CSc2nc3ccccc3c(=O)n2CCCN2CCOCC2)c1	85*	18	9	-6
O=C(CCCN1C(=O)/C(=C/c2ccccc2Cl)SC1=S)NNC(=O)c1cccnc1	·	53	·	·
Cc1oc(-c2cccs2)nc1CN1CC[C@@](O)(c2ccccc2)[C@H]2CCCC[C@@H]21	42	21	3	26
COc1ccccc1-n1c(-c2cn(C)nc2C)n[nH]c1=S	-3	0	-2	-10
O=C(C1=C[C@@H](c2csc3ccccc23)C[C@@H](OCc2ccc(CO)cc2)O1)N1CCN(Cc2ccccc2)CC1	51*	22	-10	94*
Cc1csc(NC(=O)CSc2nnc(C)s2)n1	-6	6	0	11
Cc1ccc(-n2c(C)cc(C(=O)NS(=O)(=O)c3ccc(C)cc3)c2C)cc1	-5	12	-3	-29
CC(=O)Nc1ccc(N2CCCCC2)c(C(=O)Nc2cccc(C)c2)c1	81*	31	-9	42
Cc1ccc(Oc2ncnc(N)c2[N+](=O)[O-])cc1	2	15	9	-6
Cc1ccc2nsnc2c1S(=O)(=O)N1CCOCC1	0	4	7	4
Fc1cccc(/C=N/Nc2nc3ccccc3[nH]2)c1	83*	20	-2	12
O=C(Nn1cc(C(=O)Nc2ccccc2F)c2ccccc2c1=O)c1cnccn1	74*	18	-12	7
COc1cc(/C=C/C(=O)c2ccc(C)cc2)ccc1OCC#N	98*	43	-47	-2
CCOC(=O)C(=CNNc1ccccc1)C(=O)OCC	·	-22	·	·
SMILES	Lmaj promast	CHOP inh	Arbovirus inh	WT yeast gro inh
CCCCN(C)S(=O)(=O)c1ccc(C(=O)Nc2nnc(C3=COCCO3)o2)cc1	-2	3	-7	10
O=S(=O)(Cc1ccccc1)N1CCN(Cc2ccc3c(c2)OCO3)CC1	92*	5	-5	6
COc1ccc(OCCC(=O)NCC23CC4CC(CC(C4)C2)C3)cc1	97*	29	-5	6
O=C(CSc1nnc(SCc2ccc(Cl)cc2)s1)N/N=C/c1c[nH]c2ccccc12	65*	92*	-23	3
CCOC(=O)c1cncc(O)c1	·	5	·	·
COc1ccc(OC)c(CN(CCCN2CCOCC2)C(=O)Nc2ccccc2)c1	4	2	18	-13
